PubChem BioAssay AID1211 (NMMLSC, 2008)
Calls of active or inactive are those of the source. How the calls were made is not given here.

Biological target: Estrogen receptor (Homo sapiens) (UniProt P03372)
Test: ERalpha ligand binders by competition, primary screen, cell-based, Cos7 ERalpha-GFP, flow cytometry (AID 1211);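 further: 0% = DMSO vehicle wells and 100% = no E2-Alexa633 signal left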
Conditions: fluorescent ligand competition, at 10 µM, stronger effect = higher value

Chain of Estrogen receptor (Homo sapiens) (P03372 whole entry, looked up): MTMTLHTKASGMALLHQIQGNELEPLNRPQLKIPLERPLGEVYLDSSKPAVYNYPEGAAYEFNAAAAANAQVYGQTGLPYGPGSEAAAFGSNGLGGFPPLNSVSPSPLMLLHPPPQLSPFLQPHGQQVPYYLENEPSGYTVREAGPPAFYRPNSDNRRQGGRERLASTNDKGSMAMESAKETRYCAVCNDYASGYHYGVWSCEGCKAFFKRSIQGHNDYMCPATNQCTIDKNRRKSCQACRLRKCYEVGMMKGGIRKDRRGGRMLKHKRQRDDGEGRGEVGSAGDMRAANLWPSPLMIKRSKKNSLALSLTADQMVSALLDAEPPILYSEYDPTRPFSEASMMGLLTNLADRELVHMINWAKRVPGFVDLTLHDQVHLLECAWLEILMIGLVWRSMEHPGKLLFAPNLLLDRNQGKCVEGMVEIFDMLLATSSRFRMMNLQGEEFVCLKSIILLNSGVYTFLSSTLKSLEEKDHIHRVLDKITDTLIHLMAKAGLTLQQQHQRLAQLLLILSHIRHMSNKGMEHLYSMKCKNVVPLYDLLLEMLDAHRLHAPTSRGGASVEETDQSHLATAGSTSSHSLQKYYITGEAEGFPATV

Row | Structure (SMILES) | inhibition of ligand binding
1 | COc1ccc(C2(CN)CCCC2)cc1 | 21% (inactive)
2 | O=C1C2CCN(CC2)C1Cc1ccc(O)cc1 (stereo not drawn) | 0% (inactive)
3 | C[C@H]1CCC[C@@H](O)CCC/C=C/c2cc(O)cc(O)c2C(=O)O1 | 67% (active)
4 | O=C(O)c1cccc2c1NC(C(=O)O)C1CC(Sc3ccccc3[N+](=O)[O-])C(Cl)C21 (stereo not drawn) | 0% (inactive)
5 | Cc1ccc(S(=O)(=O)Cc2ccc(C(=O)N3CCC4(CC3)OCCO4)o2)cc1 | 31% (inactive)
6 | CC(=O)c1ccc2c(c1)C1C(Cl)C(Sc3ccccc3[N+](=O)[O-])CC1C(C(=O)O)N2 (stereo not drawn) | 0% (inactive)
7 | N=c1c[n+](CCc2ccc(O)cc2)[n-]o1 | 7% (inactive)
8 | CC(=O)c1ccc2c(c1)C1C(Cl)C(Sc3ccccc3[N+](=O)[O-])CC1C(c1ccccc1)N2 (stereo not drawn) | 69% (active)
9 | Cc1ccc2c(c1Cl)NC(C(=O)O)C1CC(Sc3ccccc3[N+](=O)[O-])C(Cl)C21 (stereo not drawn) | 0% (inactive)
10 | COc1ccc2[nH]cc(CCN=C(N)N)c2c1 | 1% (inactive)
11 | COc1ccc(C2(CN)CCCC2)cc1OC | 2% (inactive)
12 | O=C(O)c1ccc2c(c1)C1C(Cl)C(Sc3ccccc3[N+](=O)[O-])CC1C(c1cccc([N+](=O)[O-])c1)N2 (stereo not drawn) | 0% (inactive)
13 | CC(=O)c1ccc2c(c1)C1C(Cl)C(Sc3ccccc3[N+](=O)[O-])CC1C(c1ccccc1[N+](=O)[O-])N2 (stereo not drawn) | 79% (active)
14 | COc1ccc(CC2NCCc3cc(OC)c(OC)cc32)cc1OC (stereo not drawn) | 7% (inactive)
15 | CCNCC1(c2ccc(OC)c(OC)c2)CCCC1 | 17% (inactive)
16 | NC(=O)c1ccc(N=Nc2c(O)[nH]c(=O)[nH]c2=O)cc1 | 28% (inactive)
17 | CC1(C)CC(CCNCc2ccc3c(c2)OCO3)(Cc2ccccc2)CCO1 (stereo not drawn) | 0% (inactive)
18 | COc1ccc(Cn2c(N)c(C(=O)NCc3ccco3)c3nc4ccccc4nc32)cc1 | 26% (inactive)
19 | CCOc1ccccc1N1C(=O)NC(=O)C(CCc2ccncc2)(CCc2ccncc2)C1=O | 59% (inactive)
20 | COc1cc2c(cc1OC)CC(C)(C)NC2 | 3% (inactive)
21 | O=C(O)c1cccc2c1NC(c1cccc([N+](=O)[O-])c1)C1CC(Sc3ccccc3[N+](=O)[O-])C(Cl)C21 (stereo not drawn) | 62% (inactive)

Same assay, conditions: fluorescent ligand competition, binding inhibition, at 0.1 µM, stronger effect = higher value

Row | Structure (SMILES) | inhibition of ligand binding
22 | C[C@H]1CCC[C@@H](O)CCC/C=C/c2cc(O)cc(O)c2C(=O)O1 | 74%
23 | O=C(O)c1cccc2c1NC(C(=O)O)C1CC(Sc3ccccc3[N+](=O)[O-])C(Cl)C21 (stereo not drawn) | 1%
24 | Cc1ccc(S(=O)(=O)Cc2ccc(C(=O)N3CCC4(CC3)OCCO4)o2)cc1 | 24%
25 | CC(=O)c1ccc2c(c1)C1C(Cl)C(Sc3ccccc3[N+](=O)[O-])CC1C(c1ccccc1[N+](=O)[O-])N2 (stereo not drawn) | 38%
26 | NC(=O)c1ccc(N=Nc2c(O)[nH]c(=O)[nH]c2=O)cc1 | 14%
27 | COc1ccc(Cn2c(N)c(C(=O)NCc3ccco3)c3nc4ccccc4nc32)cc1 | 45%
28 | CCOc1ccccc1N1C(=O)NC(=O)C(CCc2ccncc2)(CCc2ccncc2)C1=O | 24%
